Results: PubChem BioAssay (Tox21)
Values without a mark were called inactive. Records with an inconclusive call do not appear. Entries that show only a call come without a potency. Active and inactive are the calls of the source. Unless noted, the call rests on the fitted dose curve; in most records, active means well fitted curve in the direction sought with a large enough effect in the repeat runs; inconclusive means weak or mixed curves; inactive means no such curve, though single readings can be large; an effect the other way counts as inactive or inconclusive.

Legend:
[1] = qHTS RealTime-Glo MT Cell Viability Assay in HEK293 cells - 0 hour (AID 1224880); further: nearly all actives have a fitted effect of over 45% in size; further: potency means the concentration at half of the fitted maximal effect
In short: (§1)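 Luminescence readout at each listed time point; HEK293, 600 cells/well, RealTime-Glo MT reagent added with cells; compounds pinned (23 nL in DMSO) after 5 h at 37 C; continuous culture at 37 C.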

[2] = A CellTox Green Cytotoxicity Assay to monitor cytotoxicity in HEK293 cells - 32 hour (AID 1224881); further: nearly all actives have a fitted effect of over 40% in size; further: potency means the concentration at half of the fitted maximal effect
In short: (§2)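 Read-out: fluorescence of a cell-impermeant cyanine dye staining DNA of dead cells, proportional to cytotoxicity. HEK293, 600 cells/well with reagent, compound (23 nL DMSO) added after 5 h; reads at 0, 8, 16, 24, 32, 40 h.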

[3] = A CellTox Green Cytotoxicity Assay to monitor cytotoxicity in HepG2 cells - 0 hour (AID 1224882); further: nearly all actives have a fitted effect of over 35% in size
In short: (§3)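 HepG2, 600 cells/well premixed w/ CellTox Green; 5 h settle, 37 C/5% CO2; pintool cpd add (DMSO); 37 C, 40 h; fluorescence read at 0, 8, 16, 24, 32, 40 h.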

[4] = A CellTox Green Cytotoxicity Assay to monitor cytotoxicity in HEK293 cells - 8 hour (AID 1224884); further: nearly all actives have a fitted effect of over 35% in size; further: potency means the concentration at half of the fitted maximal effect
In short: as §2

[5] = qHTS RealTime-Glo MT Cell Viability Assay in HepG2 cells - 16 hour (AID 1224885); further: nearly all actives have a fitted effect of over 50% in size; further: potency means the concentration at half of the fitted maximal effect
In short: (§4)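 Cell number in HepG2 cultures estimated from NanoLuc luminescence generated by metabolic reduction of a prosubstrate by living cells. The homogeneous, nonlytic format allowed repeated reads at 0, 8, 16, 24, 32 and 40 h of compound exposure.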

[6] = qHTS RealTime-Glo MT Cell Viability Assay in HEK293 cells - 24 hour (AID 1224886); further: nearly all actives have a fitted effect of over 50% in size; further: potency means the concentration at half of the fitted maximal effect
In short: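 Homogeneous bioluminescent viability format in HEK293 cells (600 cells/well). Following 5 h at 37 C/5% CO2, 23 nL compound was pintooled; the signal was measured repeatedly during 40 h incubation.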

[7] = qHTS RealTime-Glo MT Cell Viability Assay in HEK293 cells - 8 hour (AID 1224887); further: nearly all actives have a fitted effect of over 50% in size; further: potency means the concentration at half of the fitted maximal effect
In short: as §1

[8] = A CellTox Green Cytotoxicity Assay to monitor cytotoxicity in HEK293 cells - 16 hour (AID 1224888); further: nearly all actives have a fitted effect of over 35% in size; further: potency means the concentration at half of the fitted maximal effect
In short: as §2

[9] = qHTS RealTime-Glo MT Cell Viability Assay in HepG2 cells - 0 hour (AID 1224889); further: nearly all actives have a fitted effect of over 50% in size; further: potency means the concentration at half of the fitted maximal effect
In short: as §4

[10] = A CellTox Green Cytotoxicity Assay to monitor cytotoxicity in HepG2 cells - 8 hour (AID 1224890); further: nearly all actives have a fitted effect of over 45% in size; further: potency means the concentration at half of the fitted maximal effect
In short: as §3

[11] = qHTS assay to identify small molecule antagonists of the estrogen receptor alpha (ER-alpha) signaling pathway using the BG1 cell line in the presence of 0.1 nM 17-beta-estradiol - cell viability counter screen (AID 1259241); further: nearly all actives have a fitted effect of over 40% in size; further: potency means the concentration at half of the fitted maximal effect
In short: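 VM7Luc4E2, 4,000 cells/well, phenol red-free medium + 10% charcoal-stripped FBS; 24 hr plating; cpd + 0.1 nM E2 final, 22 hr 37C/5% CO2; CellTiter-Fluor 30 min, fluorescence.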

[12] = qHTS assay to identify small molecule antagonists of the androgen receptor (AR) signaling pathway using the MDA cell line in the presence of 0.5 nM R1881 - cell viability counter screen (AID 1259242); further: nearly all actives have a fitted effect of over 45% in size; further: potency means the concentration at half of the fitted maximal effect
In short: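 Live-cell protease fluorescence, CellTiter-Fluor, 30 min at 37C. Cells: MDA-kb2, 3,000/well, preincubated 5 hr. Compounds plus 0.5 nM R1881 final, 16 hr, 37C, 0% CO2.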

[13] = qHTS assay to identify small molecule phospholipidosis (PLD) inducers (AID 1259344; active means well fitted curve in the direction sought with a large enough effect; an effect the other way counts as inactive or inconclusive)
In short: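 After 4 h attachment on collagen I, HepG2 cells were dosed with compound alongside LipidTOX Red, kept 24 h at 37 C, fixed, and imaged for lamellar phospholipid pits.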

[14] = qHTS assay to identify small molecule HDAC inhibitors (AID 1259364); further: potency means the concentration at half of the fitted maximal effect;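 further: wild-type HCT-116 cells with endogenous class I/II HDAC activity; nearly all actives have a fitted effect of over 45% in size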
In short: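 HCT-116 (wild type), 1,500 cells/well, overnight; compound 2 hr 37C 5% CO2; HDAC-Glo I/II reagent 30 min RT; luminescence readout.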

[15] = qHTS assay to identify small molecule HDAC inhibitors - cell viability counter screen (AID 1259365)
In short: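 Luminescence from CellTiter-Glo, developed 30min at room temperature, reports viability of wild-type HCT-116 cells treated 2hr with compounds at 37 C and 5% CO2 after overnight plating.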

[16] = qHTS assay to identify small molecule agonists of the sonic hedgehog signaling (Shh) pathway - cell viability counter screen (AID 1259366); further: nearly all actives have a fitted effect of over 50% in size; further: potency means the concentration at half of the fitted maximal effect
In short: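 Cytotoxicity counter screen run in the same wells as the Shh reporter assay. NIH/3T3 cells carrying a Gli1 response element–driven luciferase were treated with DMSO-dissolved compounds for 24hr, and live-cell protease activity was measured with CellTiter-Fluor.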

[17] = qHTS assay to identify small molecule antagonists of the sonic hedgehog signaling (Shh) pathway - cell viability counter screen (AID 1259367); further: nearly all actives have a fitted effect of over 55% in size; further: potency means the concentration at half of the fitted maximal effect
In short: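 Conditioned medium drove Shh signaling in 3T3 Gli1-Luc cells exposed to compounds at 37C and 5% CO2. Viability was determined from CellTiter-Fluor fluorescence, with reagent incubated 1 hr after 23 hr of treatment.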

[18] = A CellTox Green Cytotoxicity Assay to monitor cytotoxicity in HepG2 cells - 32 hour (AID 1224883); further: nearly all actives have a fitted effect of over 50% in size; further: potency means the concentration at half of the fitted maximal effect
In short: as §3

[19] = target: Estrogen receptor (Homo sapiens) (UniProt P03372); test: qHTS assay to identify small molecule antagonists of the estrogen receptor alpha (ER-alpha) signaling pathway using the BG1 cell line in the presence of 0.1 nM 17-beta-estradiol (AID 1259244); further: nearly all actives have a fitted effect of over 50% in size; further: potency means the concentration at half of the fitted maximal effect
In short: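 Luminescence after ONE-Glo (30 min, room temperature) measured ERE-luciferase activity in VM7Luc4E2 cells treated 22 h with compound and 0.1 nM final 17beta-estradiol as stimulator.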

[20] = target: Androgen receptor (Homo sapiens) (UniProt P10275); test: qHTS assay to identify small molecule antagonists of the androgen receptor (AR) signaling pathway using the MDA cell line in the presence of 0.5 nM R1881 (AID 1259243); further: nearly all actives have a fitted effect of over 50% in size
In short: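 MDA-kb2, MMTV-luc (AR/GR elements); 3,000 cells/well; cpd + 0.5 nM R1881 final; 16 hr 37C, 0% CO2; ONE-Glo 30 min RT; luminescence.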

Chain of Estrogen receptor (Homo sapiens) (P03372 whole entry, looked up): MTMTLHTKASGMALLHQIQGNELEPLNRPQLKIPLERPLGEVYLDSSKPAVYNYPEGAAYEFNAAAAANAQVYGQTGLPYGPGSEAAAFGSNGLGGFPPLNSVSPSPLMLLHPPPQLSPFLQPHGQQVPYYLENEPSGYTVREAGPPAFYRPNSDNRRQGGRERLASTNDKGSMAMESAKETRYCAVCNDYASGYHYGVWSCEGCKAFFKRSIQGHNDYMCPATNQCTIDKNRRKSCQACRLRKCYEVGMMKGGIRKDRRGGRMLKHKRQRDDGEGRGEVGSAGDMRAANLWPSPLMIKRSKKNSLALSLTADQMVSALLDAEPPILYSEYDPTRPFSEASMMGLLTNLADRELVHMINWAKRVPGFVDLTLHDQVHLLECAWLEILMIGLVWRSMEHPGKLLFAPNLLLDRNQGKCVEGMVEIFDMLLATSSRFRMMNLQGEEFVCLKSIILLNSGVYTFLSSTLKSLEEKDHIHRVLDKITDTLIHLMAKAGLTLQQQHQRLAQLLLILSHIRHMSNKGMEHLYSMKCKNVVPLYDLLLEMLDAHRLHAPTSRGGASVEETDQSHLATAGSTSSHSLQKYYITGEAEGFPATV
Chain of Androgen receptor (Homo sapiens) (P10275 whole entry, looked up): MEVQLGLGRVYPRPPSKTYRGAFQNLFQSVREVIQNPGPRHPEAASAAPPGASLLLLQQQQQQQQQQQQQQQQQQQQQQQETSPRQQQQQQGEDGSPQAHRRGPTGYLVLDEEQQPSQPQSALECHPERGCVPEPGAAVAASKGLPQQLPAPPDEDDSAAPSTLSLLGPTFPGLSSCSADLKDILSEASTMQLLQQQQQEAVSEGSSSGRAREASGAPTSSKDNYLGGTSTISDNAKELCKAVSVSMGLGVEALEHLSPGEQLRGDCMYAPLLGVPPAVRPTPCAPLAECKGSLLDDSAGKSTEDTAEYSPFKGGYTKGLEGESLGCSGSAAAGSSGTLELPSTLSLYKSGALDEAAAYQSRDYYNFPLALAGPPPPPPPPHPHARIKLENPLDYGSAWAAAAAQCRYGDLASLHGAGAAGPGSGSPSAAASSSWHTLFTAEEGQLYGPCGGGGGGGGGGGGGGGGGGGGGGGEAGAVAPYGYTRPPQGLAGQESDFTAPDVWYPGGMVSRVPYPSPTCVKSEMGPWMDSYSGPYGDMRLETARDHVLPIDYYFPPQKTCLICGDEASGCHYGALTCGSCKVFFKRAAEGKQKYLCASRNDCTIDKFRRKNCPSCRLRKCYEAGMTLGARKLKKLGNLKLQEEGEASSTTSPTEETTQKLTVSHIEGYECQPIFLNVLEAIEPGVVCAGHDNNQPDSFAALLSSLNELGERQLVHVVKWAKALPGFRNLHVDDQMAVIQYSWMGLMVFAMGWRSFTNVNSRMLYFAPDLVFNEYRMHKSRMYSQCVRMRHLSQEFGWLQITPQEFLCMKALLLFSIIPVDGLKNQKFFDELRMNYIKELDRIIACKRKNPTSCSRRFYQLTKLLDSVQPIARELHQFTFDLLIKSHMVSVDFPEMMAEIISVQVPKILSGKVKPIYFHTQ

Row | Structure (SMILES) | Potency [1] | Potency [2] | Potency [3] | Potency [4] | Potency [5] | Potency [6] | Potency [7] | Potency [8] | Potency [9] | Potency [10] | Potency [11] | Potency [12] | Potency [13] | Potency [14] | Potency [15] | Potency [16] | Potency [17] | Potency [18] | Potency [19] | Potency [20]
1 | O[C@@H]1CO[C@H]2[C@@H]1OC[C@@H]2O | inactive | inactive | inactive | inactive | inactive | inactive | inactive | inactive | inactive | inactive | inactive | inactive | inactive | inactive | inactive | inactive | inactive |  |  | 
2 | CC(=O)Oc1ccc([N+](=O)[O-])cc1CCl | inactive | inactive | inactive | inactive | inactive | 4.36 µM (active) |  | inactive | inactive | inactive | 54.5 µM (active) | 30.6 µM (active) |  | inactive | inactive | 27.3 µM (active) | 27.3 µM (active) | inactive | inactive | 
3 | CC(C)C[C@H](NC(=O)[C@H](CCc1ccccc1)NC(=O)CN1CCOCC1)C(=O)N[C@@H](Cc1ccccc1)C(=O)N[C@@H](CC(C)C)C(=O)[C@@]1(C)CO1 | inactive | 0.301 µM (active) | inactive | inactive |  | 0.0674 µM (active) | inactive | inactive | inactive | inactive | inactive | 16.8 µM (active) | inactive | inactive | inactive | inactive | inactive | 0.0239 µM (active) |  | 
4 | CCCCOc1ccc(OCCCN2CCOCC2)cc1 | inactive | inactive | inactive | inactive | inactive |  | inactive | inactive |  | inactive | inactive | inactive | inactive | inactive | inactive |  | inactive | inactive | inactive | 
5 | C=C(C)CCCC(C)CCO (centres undefined) | inactive | inactive | inactive | inactive | inactive | inactive | inactive | inactive | inactive | inactive | inactive | inactive |  | inactive |  |  | inactive |  | inactive | 
6 | CCC1CO1 (centres undefined) | inactive | inactive | inactive | inactive | inactive | inactive | inactive |  |  | inactive | inactive | inactive |  | inactive | inactive | inactive | inactive | inactive |  | 
7 | COc1cc(C(=O)NC2CCN(C)CC2)ccc1Nc1ncc2c(n1)N(C1CCCC1)CC(F)(F)C(=O)N2C | inactive | 35.7 µM (active) | inactive | 17.9 µM (active) | 40 µM (active) | 0.1 µM (active) |  | 17.9 µM (active) | inactive | 50.4 µM (active) |  |  |  | inactive | inactive | 5.6 µM (active) | 0.791 µM (active) | 25.2 µM (active) | 2.81 µM (active) | inactive
8 | CC(CO)CO | inactive | inactive | inactive | inactive | inactive | inactive | inactive | inactive | inactive | inactive | inactive | inactive |  | inactive | inactive | inactive | inactive |  | inactive | 
9 | CN1CCCC(n2nc(Cc3ccc(Cl)cc3)c3ccccc3c2=O)CC1 (centres undefined) | inactive | 30.1 µM (active) | inactive | inactive | inactive | 8.49 µM (active) | 7.56 µM (active) |  |  |  |  | inactive |  | inactive |  | 10.6 µM (active) | 10.6 µM (active) | 23.9 µM (active) |  | 
10 | O=C1Cc2cc(Cl)ccc2N1 | inactive | inactive | inactive | inactive | inactive | inactive |  | inactive | inactive | inactive | inactive | inactive |  | inactive |  | inactive | inactive | inactive |  | inactive
11 | O=C(O)CCCCCCCCCCCBr | inactive | inactive | inactive | inactive | inactive | inactive | inactive | inactive | inactive | inactive | inactive | inactive |  | 24.4 µM (active) | inactive | inactive | inactive |  | inactive | 
12 | Oc1cccc(O)c1O | inactive | inactive | inactive | inactive | inactive | inactive | inactive |  | inactive | inactive |  | inactive | inactive | inactive |  |  | 48.1 µM (active) | inactive | inactive | 
13 | O=C(O)c1ccc(OCCCOc2ccc(C(=O)O)cc2)cc1 | inactive | inactive | inactive | inactive | inactive | inactive | inactive | inactive | inactive | inactive | inactive | inactive | inactive | inactive | inactive | inactive | inactive |  |  | 
14 | CCOC(=O)C1=C(C)NC(C)=C(C(=O)OC)C1c1cccc(Cl)c1Cl (centres undefined) | 5.35 µM (active) | inactive | inactive | inactive | 19 µM (active) |  | inactive | inactive | 6.74 µM (active) | inactive | inactive | inactive | inactive | inactive |  | inactive | inactive | inactive | inactive | 
